Records with an inconclusive call do not appear. A call without a number means that no potency is given here. Values without a mark were called inactive. Active and inactive are the calls of the source. The call rests on the fitted dose curve; in most records, active means well fitted curve in the direction sought with a large enough effect; inconclusive means small, poorly fitted or top-dose-only effect, or another doubt; inactive means no such curve, though single readings can be large; an effect the other way counts as inactive or inconclusive.

The nature of one test: Primary redox qHTS assay for identification of artifact compounds. (AID 1845223). Conditions: Amplex Red/HRP redox cycling with DTT, fluorescence; series mostly up to 53.8 µM. In a few lines: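 Amplex Red (25 uM) and HRP (250 mU/mL) in HBSS, with compounds for 15 min, then 250 uM DTT for 30 min, room temperature, dark. Fluorescence 525/598 nm read; normalized to DMSO and 10 uM DA3003; Hill fit.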
For the compound `CC(C)Nc1cc(C(F)(F)F)cc2nc(NC(=O)c3cccnc3)nn12`, the Potency entry was “inactive”.

Regarding `CC(C)CC(=O)Nc1n[nH]c2c1CN(C(=O)C1CCN(C)CC1)C2(C)C`, the Potency entry was “inactive”.

`Cn1cc(-c2[nH]c3cc(NC(=O)[C@H](N)C4CCCCC4)cc4c3c2C=NNC4=O)cn1`: the Potency result is “inactive”.

As for `O=C(c1cncc(Br)c1)N1CCC(N2CCCC2)CC1`, the Potency result was “inactive”.

Turning to `COc1c(OCCCN2CCOCC2)ccc2c3n(c(=NC(=O)c4cnc(N)nc4)nc12)CCN3`, the redox activity (% of DA3003) was -6.72% [at 11.5 µM].

As to `CCCNC(=O)Nc1ccc(Oc2ncnc3cc(OC)c(OC)cc23)cc1Cl`, the Potency result was “inactive”.

For the compound `CNC(=O)c1ccc(-c2cnc3ncc(Cc4ccc5ncccc5c4)n3n2)cc1F`, the Potency entry is “inactive”.

Consider `CCc1cc2c(cc1N1CCC(N3CCOCC3)CC1)C(C)(C)c1[nH]c3cc(C#N)ccc3c1C2=O`, for which the Potency entry is “inactive”.

As to `O=c1c2ccccc2nc2n1CCc1c-2[nH]c2ccccc12`, the Potency result is “inactive”.

`COc1cc2c(cc1-c1c(C)noc1C)ncc1[nH]c(=O)n([C@H](C)c3ccccn3)c12`: the Potency result was “inactive”.

The next test can be described thus: Quantitative High-Throughput drug screen in 47 multiple myeloma cell lines against the NCATS MIPE library collection: FR4_PLB cell viability assay (AID 1918924; further: nearly all actives have a fitted effect of over 35% in size; further: potency means the concentration at half of the fitted maximal effect). Conditions: FR4_PLB myeloma cells viability, CellTiter-Glo ATP, 48 h; series mostly up to 45.8 µM. In a few lines: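 Luminescent ATP measurement with CellTiter-Glo gives viability, scaled between DMSO-only wells (100%) and media-only wells (0%). Cells, 500 per well, faced library compounds for 48 hours at 37C.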
For `CC(C)[C@H](C(=O)Nc1ccc(C(=O)NO)cc1)c1ccccc1`, the Potency was 0.372 µM (active).

On to `Nc1ccn([C@@H]2CS[C@H](CO)O2)c(=O)n1`, for which the Potency result is “inactive”.

In the case of `COc1c(OCCCN2CCOCC2)ccc2c3n(c(=NC(=O)c4cnc(N)nc4)nc12)CCN3`, the Potency was 2.88 µM (active).

On to `CN(C)Cc1c(C(=O)NCCOc2ccc(C(=O)NO)cc2)oc2ccccc12`, for which the Potency was 0.526 µM (active).

As to `COc1cccc2c(NCc3ccccc3)nc(-n3c(N)nc4ccccc43)nc12`, the Potency is 6.62 µM (active).

In the case of `CC(C)C[C@H](NC(=O)CNC(=O)c1cc(Cl)ccc1Cl)B(O)O`, the Potency is 0.0833 µM (active).

On to `CC(C)(C)OC(=O)Nc1ccc(-c2cc(C(=O)NCCCCCCC(=O)NO)no2)cc1`, for which the Potency was 1.32 µM (active).

Consider `O=C(CCCCCCNC(=O)c1cnc(N(c2ccccc2)c2ccccc2)nc1)NO`, for which the Potency was 2.96 µM (active).

For the origin of these results see PubChem BioAssay (NCATS).
